Results: ChEMBL document CHEMBL1157539, “Thousands of chemical starting points for antimalarial lead identification” (Nature, 2010)

These molecules were tested on HepG2 (assay: GSK_TCMDC: Percent inhibition of human HepG2 cell line. Test compounds present at 10uM.).
Type: functional

Row | SMILES | Inhibition [%]
1 | C=CCOC(=O)N1CCC(CNCc2cccc(-c3ccc(-c4nc5ccccc5[nH]4)s3)c2)C1.O=C(O)C(F)(F)F (centres undefined) | 9
2 | NC1CCN(Cc2ccc(-c3ccc(-c4nc5ccccc5[nH]4)cc3)cc2)C1.O=C(O)C(F)(F)F (centres undefined) | 34
3 | CCn1c(C)cc(C=C2SC(=Nc3ccccc3)NC2=O)c1C | 27
4 | O=C(Nc1cccc(C(F)(F)F)c1)NC1CCN(c2ccnc3ccccc23)CC1.O=C(O)C(F)(F)F | 23
5 | O=C(c1cccc(-c2noc(C(F)(F)F)n2)c1)N1CCN(c2ccncc2)CC1 | 14
6 | C=CCOC(=O)N1CCC(CNCc2ccc(-c3cccc(-c4nc5cc(F)ccc5[nH]4)c3)cc2)C1.O=C(O)C(F)(F)F (centres undefined) | 26
7 | CCOc1ccc2[nH]c(C)cc(=NN=Cc3ccccc3)c2c1 | 5
8 | CCCc1cc(Cc2cnc(N)nc2N)ccc1OCCCCCC(=O)O.Cl | 3
9 | COc1cc2nccc(Nc3ccc(OCc4ccc(NC(C)=O)cc4)cc3)c2cc1OC.Cl | 24
10 | CN(C)Cc1cc2c(O)c(Cc3ccccc3)ccc2o1 | 3
11 | Br.Oc1ccc(CNCCCCCCNCCc2ccc(Cl)cc2)cc1O | 2
12 | Cn1c(Nc2cc(C(C)(C)C)on2)nc2cc(Nc3ccnc(Nc4ccc(CS(C)(=O)=O)cc4)n3)ccc21 | 37
13 | COc1cc2nc(N(C)C)nc(Nc3ccc4c(cnn4Cc4ccccc4)c3)c2cc1OC | 90
14 | CC(=O)Nc1ccc2[nH]cc(C3CCN(CCC4CCN(C(=O)/C=C/c5ccc(Cl)c(Cl)c5)CC4)CC3)c2c1 | 13
